# Bioassay records from PubChem BioAssay.
# Ba/F3 V617F tox = lowers viability of Ba/F3 cells expressing EpoR and JAK2V617F; AID 1446; hit rate 1.1% among 220,000; ATP luminescence; inhibition, % at 5.6 µM;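 active = inhibition above the campaign mean plus 3 SD over all tested compounds, cut at about 24% in these data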;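 also: cytokine-independent growth of Ba/F3 cells driven by EpoR plus mutant JAK2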
# aSyn 5UTR inh = MLPCN primary screen, SNCA 5' untranslated region. alpha-synuclein 5'UTR reporter, inhibitor activity. inhibition, % (tested at 7.5 µM). hit rate 0.82% among 300,000; in the data active = inhibition above about 60%;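 also: H4 neuroglioblastoma cells stably carrying SNCA 5'UTR luciferase fusion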
# KLF5 inhibitor = kruppel-like factor 5 inhibition; AID 1700; hit rate 0.23% among 290,000; DLD-1 KLF5 promoter-luciferase reporter, luminescence; inhibition, % at 5 µM;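 active = inhibition above a per-plate limit of that plate's mean compound inhibition plus 3 SD, cut at about 60% in these data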;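 also: higher means less KLF5 promoter-driven luciferase light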
# APP 5UTR inh = APP translation inhibition | SH-SY5Y APP 5'UTR-luciferase reporter, luminescence | inhibition, % at 2 µM | hit rate 0.82% among 190,000 | AID 1285;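 active = inhibition above a set limit, derived from the sample mean plus 3 SD, cut at about 45% in these data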
# BaF3 parental = reduces parental Ba/F3 cell viability, JAK2V617F counter-screen. hit rate 1.1% among 220,000. inhibition, % at 5.6 µM. CellTiter-Glo ATP luminescence;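 active = inhibition above a per-campaign cutoff, the mean inhibition of all tested compounds plus 3 SD, cut at about 27% in these data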
# IEC-6 tox = counter-screen for KLF5 inhibitors: cytotoxicity in IEC-6 cells; IEC-6 cytotoxicity, luminescence viability; inhibition, % at 5 µM; hit rate 0.78% among 290,000; in the data active = inhibition above about 22%
# Numbers stand for hits; i = inactive; ? = inconclusive; nt = no result given. Sampled rows, rich in hits. Any-hit rate of the full collection: about 2.2%.
SMILES,Ba/F3 V617F tox,aSyn 5UTR inh,KLF5 inhibitor,APP 5UTR inh,BaF3 parental,IEC-6 tox
CC(C)c1cc(C(C)C)c(S(=O)(=O)N2c3ccccc3[C@]3(Br)C[C@H]4C(=O)N[C@@H](Cc5ccccc5)C(=O)N4[C@H]23)c(C(C)C)c1,nt,65.0,nt,nt,nt,nt
Cc1cccc(S(=O)(=O)c2c(N)n(-c3ccccc3)c3nc4ccccc4nc23)c1,i,i,i,i,i,i
O=C(CCSCCc1ccccn1)Nc1c(F)c(F)c(F)c(F)c1F,i,i,i,i,i,i
C/C(=C\C(=O)c1ccc(Br)cc1)Nc1ccc(Cl)cc1,i,i,i,i,92,i
Cc1c(O)c(=O)ccn1Cc1ccccc1,i,68,i,i,i,i
Cc1ccc(C(=O)Nc2cccc(C(F)(F)F)c2)cc1Nc1cnccn1,nt,i,nt,nt,nt,nt
Cc1ccc(C(C)C)c(OCc2ccc(C(=O)N/N=C/c3ccc(O)cc3O)cc2)c1,i,96,i,75,i,i
CCOc1ccc(N(CC(=O)Nc2ccc(C)cc2)S(=O)(=O)c2c(C)noc2C)cc1,i,i,i,i,i,i
O=C(N/N=C/c1cc(Br)ccc1O)C(=O)Nc1ccccc1OC(F)(F)C(F)F,i,82,i,i,i,i
COC(=O)c1cnc(Oc2ccc(NC(=O)NC(=O)c3c(OC)cccc3OC)cc2)cc1C(F)(F)F,i,74.5,i,nt,i,i
N#Cc1cnc2nc(SCc3ccccc3)nn2c1,nt,i,i,nt,nt,i
Fc1ccccc1Cn1c2[n+](c3ccc(C(F)(F)F)cc31)CCCCC2,i,i,i,i,32.6,i
O=C(Nc1cccnc1)c1ccc(-c2ccccc2)cc1,i,i,i,i,i,i
Cc1cc(=O)[nH]c(SCc2ccc(Cl)cc2Cl)n1,nt,i,i,nt,nt,i
Cc1ccc(NC(=S)NC(=O)c2ccc(F)cc2)cc1S(=O)(=O)Nc1cccc(Cl)c1,i,81.3,i,i,i,i
CNc1[nH]c(=O)[nH]c(=O)c1N=Nc1cc(Cl)ccc1Cl,nt,i,nt,nt,nt,nt
NC(=NCCCCCCN=C(N)/N=C(\N)Nc1ccc(Cl)cc1)/N=C(\N)Nc1ccc(Cl)cc1,nt,96,i,nt,nt,i
N=c1ccn(CC(=O)c2ccc(-c3ccccc3)cc2)cc1,98.1,109.6,i,i,75.3,i
CCc1nc(Nc2ccncc2)c2oc3ccccc3c2n1,i,i,i,i,29,i
CCOc1ccc(-n2nc3ccc(N)cc3n2)cc1,nt,73,i,nt,nt,i
Clc1ccc(C2=C3CCCCn4c(-c5ccccc5)c[n+](c43)C2)cc1,i,i,i,i,i,i
CC(C)CC(NC(=O)c1ccc(Cl)cc1)C(=O)OCC(=O)c1ccc2c(c1)NC(=O)CO2 (stereo unspecified),i,96,i,i,i,i
NS(=O)(=O)OCCCc1ccccc1,nt,i,i,nt,nt,i
N=c1c2c(-c3ccccc3)c(-c3ccccc3)n(Cc3ccco3)c2ncn1Cc1ccccc1,i,i,i,i,i,i
CCn1c(=O)cc(OCC(=O)N2CCCCCC2)c2ccccc21,i,i,i,55,i,i
SMILES,Ba/F3 V617F tox,aSyn 5UTR inh,KLF5 inhibitor,APP 5UTR inh,BaF3 parental,IEC-6 tox
Nn1c(SCC(=O)Nc2ccccc2C(F)(F)F)nncc1=O,nt,i,i,nt,nt,i
CC(C)NC(=O)COc1coc(CN2CCN(c3ccccc3)CC2)cc1=O,nt,i,i,nt,nt,i
CCCCCCN1CC(O)=C(c2ccccc2)C1=N,i,i,i,i,i,i
Cc1ccc2nc(/C(C#N)=C\c3ccc(N4CCOCC4)o3)[nH]c2c1,i,i,i,i,41,i
O=C(C1CCCO1)N1CCN(C(=S)Nc2ccccc2)CC1 (stereo unspecified),i,i,i,i,i,i
CNC(=O)N(O)C1N(/N=C/c2c(F)cccc2Cl)C(=S)SC1(C)C (stereo unspecified),nt,i,i,nt,nt,i
CC(C)Cc1nnc(NC(=O)CN2C(=O)c3ccccc3C2=O)s1,i,i,i,i,i,i
COc1ccc(C)cc1NC(=O)c1nnn(Cc2cccc(C(F)(F)F)c2)c1N,23.7,?,i,i,36.9,i
CC(=O)Nc1cc(C)nn1-c1nc(C)cc(C)n1,i,i,i,i,i,i
CCOC(=O)C1(CCOc2ccccc2)CCN(Cc2ccc(O)c(Cl)c2)CC1,nt,108.4,i,nt,nt,i
CC(C)CN(C(=O)COc1ccc(-c2nnco2)cc1)C1CCS(=O)(=O)C1 (stereo unspecified),nt,i,i,nt,nt,i
Cc1ccc(Nc2c(-c3ccccn3)nc3cccc(C)n23)cc1,i,i,i,67.5,i,i
O=c1cc(CNc2cc(C(F)(F)F)cc(C(F)(F)F)c2)nc2sccn12,i,65.2,i,i,i,i
NC(N)=N/N=C/c1ccc(OCc2ccccc2)c(OCc2ccccc2)c1,nt,106,i,nt,nt,i
